# A selection: hits, their analogues and other compounds. The true share with any hit is near 6.8%.
# Tcruzi prolif = T. cruzi proliferation inhibition; T. cruzi beta-gal in NIH3T3, GalScreen luminescence, 90 h; inhibition, % at 8.34 µM; hit rate 5.9% among 77,000;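 active = mean inhibition above about 93%, with at least 55% of replicates each passing it, limit read from the data, passing the limit was not always enough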
# Pf Dd2 growth = inhibitors of Plasmodium falciparum Dd2 growth; activity change, % at 10 µM; P. falciparum Dd2 growth, SYBR Green, 72 h; stronger effect = lower value; hit rate 2.3% among 94,000; AID 1159554; in the data active = activity change below about -80%
# C diff growth = C. difficile growth inhibition | Clostridium difficile clinical isolate growth, OD600, 24 h; stronger effect = lower value | growth activity, negative = inhibition, % at 16 µg/mL (by protocol) | hit rate 0.25% among 86,000;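 active = mean growth activity at or below -80% and every replicate also at or below -80%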;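 also: 0% = DMSO wells and -100% = levofloxacin 16 µg/mL wells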
# Numbers without * were called inactive; ? = inconclusive; / = no result shown.
SMILES,Tcruzi prolif,Pf Dd2 growth,C diff growth
C[C@@H]1CN([C@@H](C)CO)C(=O)c2cc(NC(=O)CCC(F)(F)F)ccc2O[C@@H](C)CCCCO[C@@H]1CN(C)S(=O)(=O)c1cccs1,38.8,-62.7,5.7
CCCN(C)C[C@H]1Oc2cc(C#CC3CCCC3)ccc2S(=O)(=O)N([C@H](C)CO)C[C@H]1C,75.2,-83.6*,6.3
COc1ccc(S(=O)(=O)N(C)C[C@H]2Oc3cc(C#CC4CCCC4)ccc3S(=O)(=O)N([C@H](C)CO)C[C@@H]2C)cc1,67.9,-56.4,5.7
OC[C@@H]1Nc2ccc(C#Cc3cccc(F)c3)cc2[C@@H]2NCC[C@H]12,/,-90.8*,-97.6*
Cc1noc(C)c1S(=O)(=O)Nc1ccc2c(c1)C(=O)N([C@H](C)CO)C[C@@H](C)[C@@H](CN(C)S(C)(=O)=O)OCCCC[C@H](C)O2,28.5,44.1,-0.4
COc1ccc2c3c([nH]c2c1)[C@@H](CO)N(C(=O)c1ccccn1)CC31CN(C(=O)C2CCCCC2)C1,/,1.9,/
COc1ccccc1C#Cc1ccc([C@H]2[C@@H](CO)N3CCCCN(S(C)(=O)=O)C[C@@H]23)cc1,87.3,20.2,-1.3
C[C@@H]1CN([C@H](C)CO)C(=O)c2cc(-c3ccc(F)cc3)cnc2O[C@@H]1CN(C)C(=O)c1ccncc1,37.8,-6.4,/
CC(C)C#Cc1ccc([C@@H]2[C@@H](C#N)N(C(=O)c3ccccn3)[C@H]2CO)cc1,94.6,-38.6,-9.1
CCCN1[C@@H]2Cn3c(ccc(-c4cccnc4)c3=O)[C@H]1[C@@H](C(=O)NC1CCC1)[C@@H]2CO,17.6,8.6,-3.5
C[C@@H]1CCCCO[C@@H](CN(C)C(=O)C2CCCCC2)[C@@H](C)CN([C@H](C)CO)C(=O)c2cc(NC(=O)Nc3ccc(F)cc3)ccc2O1,11.6,-49.1,10.2
C[C@H](CO)N1C[C@H](C)[C@H](CN(C)C(=O)Nc2ccc(F)cc2)Oc2ncc(-c3cccc(C(F)(F)F)c3)cc2C1=O,109.2*,-38.5,65.0
CCCNC(=O)C[C@H]1CC[C@H]2[C@@H](COC[C@H](O)CN2C(=O)c2ccccn2)O1,-4.6,13.1,/
Cc1ccc(S(=O)(=O)N(C)C[C@@H]2Oc3ccc(NC(=O)CCCCCC(=O)Nc4ccccc4N)cc3C(=O)N([C@@H](C)CO)C[C@H]2C)cc1,/,-60.5,-2.7
O=C(C[C@H]1CC[C@@H](NS(=O)(=O)c2ccc(F)cc2)[C@@H](CO)O1)N1CCc2ccccc2C1,-10.2,20.0,-0.7
C[C@H]1CN([C@@H](C)CO)C(=O)c2c(c3ccccc3n2C)-c2ccccc2CO[C@@H]1CN(C)S(=O)(=O)c1ccc(F)cc1,83.2,-90.7*,/
COCC(=O)Nc1ccc2c(c1)C(=O)N(C)C[C@H](OC)[C@@H](C)CN(Cc1ccccc1OC)[C@H](C)CO2,-8.5,-45.5,-0.4
C[C@@H]1CCCCO[C@H](CN(C)C(=O)Cc2ccccc2)[C@H](C)CN([C@H](C)CO)C(=O)c2cc(NC(=O)c3ccccc3)ccc2O1,61.3,-64.7,-1.0
C[C@H]1CN([C@@H](C)CO)C(=O)c2cc(/C=C/c3ccccc3)cnc2O[C@@H]1CN(C)C(=O)Cc1cccnc1,/,4.0,-3.5
O=C(C[C@@H]1C[C@H]2c3cc(NC(=O)NC4CCCCC4)ccc3O[C@H]2[C@@H](CO)O1)NC1CCCC1,/,72.6,-3.3
C[C@H](CO)N1C[C@H](C)[C@@H](CN(C)Cc2ccc(-c3ccccc3)cc2)Oc2ccc(NC(=O)Nc3ccc(C(F)(F)F)cc3)cc2C1=O,?,-85.2*,12.1
C[C@@H]1CCCCO[C@@H](CN(C)Cc2ccc(C(=O)Nc3ccccc3N)cc2)[C@@H](C)CN([C@H](C)CO)C(=O)c2cc(NC(=O)Nc3ccc(F)cc3)ccc2O1,/,-87.1*,34.0
C[C@H](CO)N1C[C@H](C)[C@H](CN(C)C(=O)C2CCCCC2)OCCCC[C@H](C)Oc2ccc(NC(=O)Nc3ccc(F)cc3)cc2C1=O,83.4,14.7,-2.7
C[C@H]1CN([C@@H](C)CO)C(=O)c2cc(C3=CCCCC3)cnc2O[C@H]1CN(C)Cc1ccccc1F,31.4,-13.4,5.7
COCC(=O)Nc1ccc2c(c1)C(=O)N(C)C[C@H](OC)[C@H](C)CN(C(=O)C1CCCC1)[C@@H](C)CO2,-36.2,8.8,/
C[C@@H]1CN([C@@H](C)CO)C(=O)c2c(c3ccccc3n2C)-c2ccccc2CO[C@H]1CN(C)Cc1cccc(C(=O)Nc2ccccc2N)c1,/,-89.3*,0.8
COc1ccc(NC(=O)Nc2ccc3c(c2)C(=O)N([C@@H](C)CO)C[C@H](C)[C@H](CN(C)S(=O)(=O)c2ccc(C)cc2)OCCCC[C@@H](C)O3)cc1,39.1,-86.1*,/
C[C@@H]1CN([C@@H](C)CO)C(=O)Cc2cc(NC(=O)Nc3ccccc3)ccc2O[C@H]1CN(C)CC1CC1,-21.4,-86.7*,1.4

# Bioassay records as filed in PubChem.
